Our source for the Potency values is PubChem BioAssay (Tox21).

The structures appear in SMILES notation. Records with an inconclusive call do not appear. Entries that show only a call come without a potency. Active and inactive are the calls of the source. Calls come from the whole dose curve; as a rule, active = well fitted cell-killing curve with a large enough effect in the repeat runs; inconclusive = weak or mixed curves, or effect the other way; inactive = flat fitted curve, though single readings scatter.

Experiment [1] can be described thus: cAMP Responsive Elements (CRE) small molecule antagonists, cell-based qHTS assay: qHTS cell viability counter screen (AID 2060913). Note: nearly all actives have a fitted effect of over 40% in size. As to conditions: CRE-bla HEK293T viability, CellTiter-Glo luminescence, 5 h; series mostly up to 92.4 µM. Put shortly:
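CRE-bla HEK293T cells (2,000/well, 18 h) given compound plus NKH477 0.25 uM final for 3 h at 37C; viability counter-screen by CellTiter-Glo luminescence in same wells after 30 min.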

Experiment [2] in a line: cAMP Responsive Elements (CRE) small molecule agonists, cell-based qHTS assay: qHTS cell viability counter screen (AID 2060914). Note: nearly all actives have a fitted effect of over 50% in size. As to conditions: CRE-bla HEK293T viability, CellTiter-Glo luminescence, 5 h; series mostly up to 92.4 µM. Put shortly: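 CRE-bla HEK293T cells in 10% dialyzed FBS medium were exposed to compounds for 3 h at 37C after 18 h plating. CellTiter-Glo was then added in the same wells, and luminescence was read after 30 min at room temperature.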

For the compound `N#CCNCC#N`, the Potency result in experiment [1] and in experiment [2] was “inactive” each time.
Regarding `O=C(O)c1ccc(=O)[nH]c1`, the Potency result in experiment [1] and in experiment [2] was “inactive” each time.
As for `CCC1(c2ccccc2)CCC(=O)NC1=O` (configuration not stated), the Potency entry in experiment [1] and in experiment [2] was “inactive” each time.
For the compound `ClSC(Cl)(Cl)Cl`, the Potency entry in experiment [1] and in experiment [2] was “inactive” throughout.
On to `CCC1COC(Cn2cncn2)(c2ccc(Cl)cc2Cl)O1` (configuration not stated), for which the Potency entry in experiment [1] and in experiment [2] was “inactive” in each case.
Regarding `CC1(C)Cc2cccc(O)c2O1`, the Potency result in experiment [1] and in experiment [2] was “inactive” in each case.
As to `O=C(Cl)CCl`, the Potency result in experiment [1] and in experiment [2] was “inactive” throughout.
`c1ccc(Nc2ccc3ccccc3c2)cc1`: the Potency entry in experiment [1] and in experiment [2] was “inactive” each time.
Regarding `COCCOCCO`, the Potency entry in experiment [1] and in experiment [2] was “inactive” throughout.
In the case of `CC(C)CC(C)Nc1ccc(Nc2ccccc2)cc1` (configuration not stated), the Potency entry in experiment [1] and in experiment [2] was “inactive” throughout.
For the compound `COP(=S)(OC)Oc1ccc(Sc2ccc(OP(=S)(OC)OC)cc2)cc1`, the Potency entry in experiment [1] and in experiment [2] was “inactive” each time.
For the compound `CC1CC(=O)O1` (configuration not stated), the Potency result in experiment [1] and in experiment [2] was “inactive” in each case.
For `CCOP(=S)(OCC)Oc1cc(C)nc(N(CC)CC)n1`, the Potency entry in experiment [1] and in experiment [2] was “inactive” each time.
For `O=C1OC(=O)C2C1C1(Cl)C(Cl)=C(Cl)C2(Cl)C1(Cl)Cl` (configuration not stated), the Potency entry in experiment [1] and in experiment [2] was “inactive” each time.
`CCOP(=S)(OCC)SCCS(=O)(=O)CC`: the Potency entry in experiment [1] and in experiment [2] was “inactive” throughout.
Turning to `CC[C@@H](CO)NC(=O)[C@@H]1C=C2c3cccc4c3c(cn4C)C[C@H]2N(C)C1`, the Potency entry in experiment [1] and in experiment [2] was “inactive” each time.
Take `CCOC(=O)OC1=C(c2cc(C)ccc2C)C(=O)NC12CCC(OC)CC2` (configuration not stated): the Potency entry in experiment [1] and in experiment [2] was “inactive” throughout.
For `O=c1nc(O)n(Cl)c(=O)n1Cl`, the Potency result in experiment [1] and in experiment [2] was “inactive” in each case.
For `CCCCON=O`, the Potency result in experiment [1] and in experiment [2] was “inactive” in each case.
With `C=CCO`, the Potency entry in experiment [1] and in experiment [2] was “inactive” each time.
With `OCC(Cl)CCl` (configuration not stated), the Potency result in experiment [1] and in experiment [2] was “inactive” each time.
In the case of `Nc1ncc([N+](=O)[O-])s1`, the Potency result in experiment [1] and in experiment [2] was “inactive” in each case.
As to `CC(C)(C)C(=O)C(Cl)Cl`, the Potency result in experiment [1] and in experiment [2] was “inactive” each time.
Take `ClCBr`: the Potency result in experiment [1] and in experiment [2] was “inactive” throughout.
For the compound `CCOP(=O)(N=C1SCCS1)OCC`, the Potency result in experiment [1] and in experiment [2] was “inactive” in each case.
Take `CCCCOP(=O)(CCCC)OCCCC`: the Potency result in experiment [1] and in experiment [2] was “inactive” in each case.
As for `O=S1(=O)OCCO1`, the Potency entry in experiment [1] and in experiment [2] was “inactive” throughout.
For the compound `CN(C)[C@@H]1C(=O)C(C(N)=O)=C(O)[C@@]2(O)C(=O)C3=C(O)c4c(O)cccc4[C@@](C)(O)[C@H]3C[C@@H]12`, the Potency entry in experiment [1] and in experiment [2] was “inactive” in each case.
Consider `COc1ccc(C(=O)c2c(C)n(CCN3CCOCC3)c3ccccc23)cc1`, for which the Potency result in experiment [1] and in experiment [2] was “inactive” in each case.
For the compound `O=C(O)C(Cl)(Cl)Cl`, the Potency entry in experiment [1] and in experiment [2] was “inactive” throughout.
Take `CCCCOC(=O)c1ccccc1C(=O)O`: the Potency result in experiment [1] and in experiment [2] was “inactive” each time.
Regarding `[O]=[Cd]`, the Potency entry in experiment [1] and in experiment [2] was “inactive” in each case.
As to `ClCc1ccccn1`, the Potency entry in experiment [1] and in experiment [2] was “inactive” in each case.
For the compound `CCOP(=S)(OCC)SCSCC`, the Potency result in experiment [1] and in experiment [2] was “inactive” throughout.
For the compound `O=C(C(Cl)(Cl)Cl)C(Cl)(Cl)Cl`, the Potency result in experiment [1] and in experiment [2] was “inactive” each time.
For `Oc1ccc(Cl)cc1Cl`, the Potency result in experiment [1] and in experiment [2] was “inactive” each time.
Take `CCC1(c2cccc(O)c2)CCCCN(C)C1` (configuration not stated): the Potency entry in experiment [1] and in experiment [2] was “inactive” each time.
With `CN(CCCC(=O)c1cccnc1)N=O`, the Potency result in experiment [1] and in experiment [2] was “inactive” each time.
In the case of `ClCc1ccccc1CCl`, the Potency entry in experiment [1] and in experiment [2] was “inactive” in each case.
For the compound `C=CCc1ccc2c(c1)OCO2`, the Potency result in experiment [1] and in experiment [2] was “inactive” throughout.
Regarding `C=C(C)CN(CC)c1c([N+](=O)[O-])cc(C(F)(F)F)cc1[N+](=O)[O-]`, the Potency entry in experiment [1] and in experiment [2] was “inactive” throughout.
Turning to `Cc1ccc(CCl)cc1`, the Potency entry in experiment [1] and in experiment [2] was “inactive” each time.
On to `Nc1cccc(Cl)c1`, for which the Potency result in experiment [1] and in experiment [2] was “inactive” throughout.
Regarding `COC(=O)c1ccccc1S(=O)(=O)NC(=O)Nc1nc(C)cc(C)n1`, the Potency result in experiment [1] and in experiment [2] was “inactive” throughout.
As for `C=C(C)C(=O)OCC1CO1` (configuration not stated), the Potency result in experiment [1] and in experiment [2] was “inactive” each time.
`CC[n+]1c(-c2ccccc2)c2cc(N)ccc2c2ccc(N)cc21`: the Potency entry in experiment [1] and in experiment [2] was “inactive” throughout.
`CCCC[N+]1(C)CCCC1`: the Potency result in experiment [1] and in experiment [2] was “inactive” each time.
For the compound `Nc1ccc(N)cc1`, the Potency entry in experiment [1] and in experiment [2] was “inactive” throughout.
As to `C[C@]12Cc3cn[nH]c3C[C@@H]1CC[C@@H]1[C@@H]2CC[C@@]2(C)[C@H]1CC[C@]2(C)O`, the Potency result in experiment [1] and in experiment [2] was “inactive” throughout.
With `C=CCOC(=O)C(C)(C)OC(=O)c1cc(-n2c(=O)cc(C(F)(F)F)n(C)c2=O)ccc1Cl`, the Potency entry in experiment [1] and in experiment [2] was “inactive” each time.
Consider `O=C(CCl)c1ccccc1`, for which the Potency entry in experiment [1] and in experiment [2] was “inactive” each time.
Turning to `CCOc1nc(F)cc2nc(S(=O)(=O)Nc3c(Cl)cccc3Cl)nn12`, the Potency result in experiment [1] and in experiment [2] was “inactive” throughout.
With `CNC(=O)Oc1cccc2c1OC(C)(C)C2`, the Potency result in experiment [1] and in experiment [2] was “inactive” in each case.
For `Nc1c(Cl)c(Cl)nc(C(=O)O)c1Cl`, the Potency result in experiment [1] and in experiment [2] was “inactive” each time.
On to `CCOC(=O)c1ccccc1C(=O)OCC`, for which the Potency entry in experiment [1] and in experiment [2] was “inactive” each time.
Regarding `ClCC(Cl)CCl`, the Potency entry in experiment [1] and in experiment [2] was “inactive” in each case.
With `O=[N+]([O-])c1ccc(Cl)c(Cl)c1Cl`, the Potency entry in experiment [1] and in experiment [2] was “inactive” each time.
Consider `Oc1c(Cl)c(Cl)cc(Cl)c1Cl`, for which the Potency result in experiment [1] and in experiment [2] was “inactive” throughout.
For `CCn1cc[n+](C)c1C`, the Potency entry in experiment [1] and in experiment [2] was “inactive” throughout.
As for `CCCCCCCCCCCCCCCl`, the Potency result in experiment [1] and in experiment [2] was “inactive” each time.
For `Oc1c(Cl)cccc1Cl`, the Potency entry in experiment [1] and in experiment [2] was “inactive” in each case.
